Rows were chosen to be rich in hits. Some 3% of all compounds tested hit in one or more screens of this group.
Shn3 3UTR inh: inhibitors of Schnurri-3 3'UTR reporter in osteoblasts | Clone20 osteoblast Shn3 3'UTR firefly luciferase, 24 h | inhibition, % at 12.5 µM | 0.52% of 360,000 active | AID 588674;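 active = mean inhibition of at least 75% with every replicate also reaching 75%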;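 also: 0% = median of neutral control wells and 100% = pilot-screen positive control compound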
ABHD5 PLIN5 PPI: blocks binding of human ABHD5 to perilipin-5 | Q00G26+Q8WTS1 | Split G. princeps luciferase complementation, luminescence, 4 h | inhibition, % at 4 µM | 0.78% of 360,000 active | AID 602281;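 active = inhibition above the mean inhibition across every tested compound plus 3 SD, cut at about 22% in these data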;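 also: 0% = DMSO only wells and the 100% control is not disclosed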
Target sequence (Q00G26 whole entry, looked up): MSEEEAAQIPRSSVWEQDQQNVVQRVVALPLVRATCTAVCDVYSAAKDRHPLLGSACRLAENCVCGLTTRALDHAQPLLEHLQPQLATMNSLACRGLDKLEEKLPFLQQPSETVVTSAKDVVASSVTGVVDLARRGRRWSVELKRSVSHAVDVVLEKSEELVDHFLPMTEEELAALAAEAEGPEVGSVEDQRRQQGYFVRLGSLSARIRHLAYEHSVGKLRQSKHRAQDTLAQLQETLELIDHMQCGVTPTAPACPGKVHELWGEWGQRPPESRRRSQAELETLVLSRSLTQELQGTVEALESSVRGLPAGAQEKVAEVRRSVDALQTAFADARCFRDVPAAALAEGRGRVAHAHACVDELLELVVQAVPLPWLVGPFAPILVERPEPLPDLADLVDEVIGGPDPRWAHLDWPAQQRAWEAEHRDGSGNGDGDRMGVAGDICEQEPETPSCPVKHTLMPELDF
Target sequence (Q8WTS1 whole entry, looked up): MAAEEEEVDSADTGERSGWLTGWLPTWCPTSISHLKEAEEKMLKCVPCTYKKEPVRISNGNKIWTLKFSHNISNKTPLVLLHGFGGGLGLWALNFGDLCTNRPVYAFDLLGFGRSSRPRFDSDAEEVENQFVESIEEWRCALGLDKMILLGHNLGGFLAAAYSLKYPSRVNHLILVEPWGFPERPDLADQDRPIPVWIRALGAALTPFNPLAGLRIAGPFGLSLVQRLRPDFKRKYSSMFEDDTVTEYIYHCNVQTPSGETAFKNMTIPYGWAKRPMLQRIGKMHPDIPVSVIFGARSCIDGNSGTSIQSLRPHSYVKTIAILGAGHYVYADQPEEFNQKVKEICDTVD
PAX8 reporter: inhibitors of PAX8 transcriptional activity in RMG-I cells; RMG-I TPO-luciferase reporter, SteadyGlo, 24 h; inhibition, % at 12.6 µM; 1.2% of 360,000 active;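 active = mean replicate inhibition at least 60% with every replicate also reaching 60%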;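 also: luciferase light reporting Pax8 driven TPO promoter activity; plate controls were median of neutral control wells for no effect and mitoxantrone controls for full effect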
EWS-Fli inh: EWS/Fli transcriptional activity inhibition; A673 NR0B1-luciferase reporter, viability-normalised; inhibition, % at 12.6 µM; 0.67% of 350,000 active; AID 651661;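 active = mean inhibition of at least 50% after viability correction, with every replicate also passing that limit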;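 also: firefly luciferase signal divided by Alamar Blue viability fluorescence both relative to DMSO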
MITF TRPM1 inh: inhibitors of MITF-driven TRPM1 promoter in melanoma cells | SK-MEL-5 TRPM1 promoter luciferase, 24 h | inhibition, % at 12.5 µM | 0.83% of 330,000 active | AID 488899;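 active = mean inhibition across replicates of 60% or more, whatever share of single replicates reaches that level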
Peg3 prom inh: Peg3 promoter activity inhibition; HeLa PEG-Prom luciferase reporter, luminescence, overnight; inhibition, % at 20 µM; 1.7% of 360,000 active; AID 588405;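 active = inhibition of at least 50% at 20 µM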
* hit, by the source's call; . = not tested or not shown; ! = a repeat was not active.

SMILES	Shn3 3UTR inh	ABHD5 PLIN5 PPI	PAX8 reporter	EWS-Fli inh	MITF TRPM1 inh	Peg3 prom inh
COc1ccc([C@H]2CC(=O)C=C(c3ccc4c(c3)OCO4)C2)cc1OC	86*	0	-1	3	.	5
C[C@@H]1CCCCO[C@H](CN(C)C(=O)NC2CCCCC2)[C@@H](C)CN([C@@H](C)CO)C(=O)c2cc(NC(=O)Nc3ccc(C(F)(F)F)cc3)ccc2O1	.	.	93*	9	.	.
C#CCOCCOCCOCCNc1nc(N2CCOCC2)nc(N2CCN(C(=O)CCCCCCCCCCNC(=O)[C@H](CO)n3cc(CCCCCN)nn3)CC2)n1	-30	4	-13	-9	6	1
C[C@@H]1CN([C@H](C)CO)C(=O)c2cccc(NS(=O)(=O)c3ccc(F)cc3)c2O[C@@H]1CN(C)Cc1ccc2c(c1)OCO2	.	.	-1	-11	.	.
COc1ccc(S(=O)(=O)N(C)C[C@@H]2OCCCC[C@H](C)Oc3ccc(NS(=O)(=O)c4ccccc4)cc3C(=O)N([C@H](C)CO)C[C@H]2C)cc1	.	.	76*	-34	.	.
CCOC(=O)c1ccc(NC(=O)c2nc[nH]c2C(=O)NCCCCCNC(=O)OC(C)(C)C)cc1	0	1	-28	8	6	70*
COc1ccc(/C=N/N=C/c2ccc(OC)c(O)c2)cc1O	-3	10	.	.	-4	-24
Cc1ccc(-c2ccc([C@H]3[C@H](CO)N4CCCCN(C(=O)Nc5cccc(F)c5)C[C@@H]34)cc2)cc1	.	.	-4	7	.	.
Cc1ccc(S(=O)(=O)Nc2ccc(NC(=O)Nc3cccc(C(F)(F)F)c3)cc2)cc1	75	-12	46	13	6	96*
C[C@@H]1CN([C@@H](C)CO)S(=O)(=O)c2ccc(Br)cc2O[C@H]1CN(C)C(=O)Nc1ccc(C(F)(F)F)cc1	10	1	24	1	.	53*
Oc1ccc(C[C@H]2CNC(=S)N2CC2CCCN2C[C@H](Cc2ccccc2)N2C[C@H](Cc3ccc(O)cc3)N(CC3CCCCC3)C2=S)cc1 (stereo partly drawn)	8	16	77*	21	.	97*
C[C@H](CO)N1C[C@H](C)[C@@H](CN(C)Cc2ccc(-c3ccccc3)cc2)Oc2ccc(NC(=O)C3CC3)cc2CC1=O	.	.	104*	-4	.	.
CCCCC[n+]1ccn(C2=C([O-])c3ccccc3C(=O)/C2=N\S(=O)(=O)c2ccccc2)c1	7	4	52	.	94*	20
COc1ccc(-c2cnc3c(NC=O)cc(-c4cc(OC)c(OC)c(OC)c4)cn23)cc1OC	23	9	31	28	.	65*
CCOc1ccc(OCc2cccc(C(=O)Nc3ccc(CN4CCCCC4)cc3)c2)cc1	18	16	42	.	26	50*
C=CCNC(=O)[C@@H]1[C@H]2C(=O)O[C@H](c3ccccc3)[C@H](c3ccccc3)N2[C@H](c2ccc(OCCO)cc2)[C@@]12C(=O)Nc1ccc(C#CCNC(N)=O)cc12	.	.	.	-20	.	.
O=CNc1cc(-c2ccc(C(=O)NC3CC3)cc2)cn2c(-c3ccccc3)cnc12	-4	7	48	-13	.	61*
C[C@@H]1CCCCO[C@H](CN(C)CC2CC2)[C@H](C)CN([C@@H](C)CO)C(=O)c2cc(NC(=O)Nc3ccc4c(c3)OCO4)ccc2O1	.	.	13	.	.	.
CNC[C@H]1OCCCC[C@H](C)Oc2ccc(NC(=O)Nc3ccc(F)cc3)cc2C(=O)N([C@@H](C)CO)C[C@@H]1C	.	.	0	-4	.	.
C#CCN(C)Cc1ccccc1	86*	-8	-7	-7	4	-4
O=C(Cc1ccncc1)NCC[C@H]1CC[C@@H](NC(=O)Nc2cccc(F)c2)[C@@H](CO)O1	.	.	46	-8	.	.
CCNC(=O)C[C@@H]1CC[C@H]2[C@H](COc3ccc(NC(=O)Nc4c(C)noc4C)cc3C(=O)N2C)O1	.	.	1	-7	.	.
CN(C)CCCNC(=O)C[C@@H]1CC[C@@H]2[C@@H](COc3ccc(NS(C)(=O)=O)cc3C(=O)N2C)O1	.	.	-39	-16	.	.
C[C@H](CO)N1C[C@H](C)[C@@H](CN(C)Cc2ccc(Oc3ccccc3)cc2)Oc2ccc(N(C)C)cc2CC1=O	.	.	36	7	.	.
CC(C)(C)c1ccc(/C=C/C(=O)Nc2cccnc2)cc1	-60	-6	-105	-110	-104	-277
SMILES	Shn3 3UTR inh	ABHD5 PLIN5 PPI	PAX8 reporter	EWS-Fli inh	MITF TRPM1 inh	Peg3 prom inh
C[C@@H]1CCCCO[C@H](CN(C)C(=O)NC2CCCCC2)[C@@H](C)CN([C@H](C)CO)C(=O)c2cc(NC(=O)Nc3ccc(C(F)(F)F)cc3)ccc2O1	.	.	-2	4	.	.
C[C@H]1CN([C@@H](C)CO)C(=O)Cc2cc(NC(=O)Nc3ccc(C(F)(F)F)cc3)ccc2O[C@H]1CN(C)S(=O)(=O)c1ccc(Cl)cc1	.	.	.	57*	.	.
Cc1c(Cc2ccccc2)sc(NC(=O)/C=C/c2cccc3ccccc23)c1C(N)=O	4	-1	5	60*	5	20
C[C@@H]1CN([C@H](C)CO)C(=O)c2cc(NC(=O)C3CCCCC3)ccc2O[C@@H]1CN(C)S(=O)(=O)c1ccccc1	.	.	13	-2	.	.
COc1cccc(NC(=O)C[C@H]2CC[C@@H]3[C@H](COc4ccc(NC(=O)C5CCCCC5)cc4C(=O)N3C)O2)c1	.	.	13	-8	.	.
COCC(=O)N1CCC2(CC1)CN(Cc1cccc(F)c1)[C@H](CO)c1c2c2ccc(OC)cc2n1C	.	.	.	-14	.	.
O=C(CN(c1cccc(C(F)(F)F)c1)S(=O)(=O)c1ccc(Cl)c([N+](=O)[O-])c1)NCc1ccc(F)cc1	-13	15	5	.	44	88*
C[C@@H]1CCCCO[C@@H](CN(C)S(=O)(=O)c2ccccc2)[C@H](C)CN([C@H](C)CO)C(=O)c2cc(NC(=O)Nc3cccc4ccccc34)ccc2O1	.	.	-17	17	.	.
Cc1cc(C)c2c(c1)/C(=N/NC(=O)c1cc(C)oc1C)CCC2	-19	0	99*	-2	11	24
CN(C)CCCN=c1cc(-c2ccccc2)oc2ccc(Cl)cc12	-47	1	-110	-52	-78	100*
COc1cc(Br)cc(/C=C/c2ccc3cccc(O)c3n2)c1O	11	-13	11	-130	-4	2
Cc1ccc(NC(=O)/C(=C/c2cccc([N+](=O)[O-])c2)NC(=O)C2CCCCC2)c(C)c1	43	-17	.	19	4	59*
C[C@H]1CCCCO[C@@H](CN(C)S(=O)(=O)c2cccs2)[C@@H](C)CN([C@@H](C)CO)C(=O)c2cc(NC(=O)NC3CCCCC3)ccc2O1	.	.	97*	23	.	.
COc1cc(CN2[C@@H]3CNC[C@H]2C3c2ccc(-c3cccc(C)c3)cc2)cc(OC)c1 (stereo partly drawn)	.	.	5	22	.	.
Cc1sc2cc3c(c(C(=O)c4ccccc4)[n+]2c1C)-c1cccc2cccc-3c12	.	.	86*	30	.	.
Cc1ccccc1N1C(=O)Cc2ccccc2C1=O	8	2	-31	11	0	-2
COc1ccc(-c2ccccc2C2Cc3nnccc3CN2)cc1 (stereo not drawn)	.	.	72*	-4	.	.
O=C(C1CCCC1)N1CC(=O)N2[C@@H](CO)[C@H](c3ccc(C#Cc4cccc(F)c4)cc3)[C@@H]2C1	.	.	.	-6	.	.
C#CCOCCOCCOCCNc1nc(N2CCN(C(=O)[C@H](Cc3cc4ccccc4[nH]3)n3cc([C@@H](N)CC(C)C)nn3)CC2)nc(N2CCN(C(=O)[C@H](Cc3cc4ccccc4[nH]3)n3cc([C@@H](N)CC(C)C)nn3)CC2)n1	-16	51*	.	.	1	-1
C[C@H]1CN([C@@H](C)CO)C(=O)c2cccc(NC(=O)Nc3ccc4c(c3)OCO4)c2O[C@H]1CN(C)S(=O)(=O)c1cccs1	.	.	.	-7	.	.

Screening data deposited in PubChem by several laboratories.
